Experimental findings from ChEMBL document CHEMBL3988442, “University of Dundee, Small-Polar-MMV Screening Library” (2021) are described below.

Parameters in all cases: scale not given: direction of the effect not stated beside the values
For assay [1], the target named is Protein translocase subunit SecA (Escherichia coli (strain K12)) (UniProt P10408). Briefly: Assay to Identify E. coli SecA ATPase Inhibitors. Format: functional. The following applies: 30 µM.
Assay [2] has as its target T1, Ubiquitin-activating enzyme e1, putative (Leishmania donovani (strain BPK282A1)) (UniProt E9BSI1).
T1 sequence (whole entry): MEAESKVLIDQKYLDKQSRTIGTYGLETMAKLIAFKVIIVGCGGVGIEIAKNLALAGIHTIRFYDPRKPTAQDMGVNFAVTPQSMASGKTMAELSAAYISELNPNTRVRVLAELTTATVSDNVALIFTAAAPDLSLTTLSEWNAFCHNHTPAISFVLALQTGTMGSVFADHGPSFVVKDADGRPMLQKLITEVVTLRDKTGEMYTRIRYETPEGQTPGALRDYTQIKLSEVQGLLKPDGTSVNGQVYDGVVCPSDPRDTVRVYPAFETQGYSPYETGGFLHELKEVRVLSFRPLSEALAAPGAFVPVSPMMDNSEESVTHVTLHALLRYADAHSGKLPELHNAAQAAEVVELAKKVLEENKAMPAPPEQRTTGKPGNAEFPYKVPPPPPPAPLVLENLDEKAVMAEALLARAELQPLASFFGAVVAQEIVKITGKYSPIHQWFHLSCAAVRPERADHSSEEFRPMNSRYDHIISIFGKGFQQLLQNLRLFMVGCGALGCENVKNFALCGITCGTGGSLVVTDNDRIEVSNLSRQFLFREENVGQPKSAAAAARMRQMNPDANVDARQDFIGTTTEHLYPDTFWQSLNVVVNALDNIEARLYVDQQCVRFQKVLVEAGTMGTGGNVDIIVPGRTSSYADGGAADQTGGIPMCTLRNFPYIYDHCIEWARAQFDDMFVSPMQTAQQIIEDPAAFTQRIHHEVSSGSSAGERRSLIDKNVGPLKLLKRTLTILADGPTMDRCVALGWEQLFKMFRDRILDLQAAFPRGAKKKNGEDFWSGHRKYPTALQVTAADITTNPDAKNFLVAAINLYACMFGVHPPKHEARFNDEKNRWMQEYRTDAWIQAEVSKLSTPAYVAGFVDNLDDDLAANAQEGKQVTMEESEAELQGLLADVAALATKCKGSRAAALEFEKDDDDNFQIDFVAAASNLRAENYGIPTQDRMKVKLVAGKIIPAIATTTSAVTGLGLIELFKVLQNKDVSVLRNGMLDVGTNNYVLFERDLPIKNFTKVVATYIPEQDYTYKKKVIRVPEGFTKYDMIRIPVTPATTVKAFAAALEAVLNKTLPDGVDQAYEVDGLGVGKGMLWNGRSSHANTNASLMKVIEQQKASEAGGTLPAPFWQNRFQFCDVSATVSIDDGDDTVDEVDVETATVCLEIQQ
Briefly: Leishmania donovani Ubiquitin Activating Enzyme (LdE1). Format: functional. The note with it: 30 µM.

Assay [3] concerns the target AMP-activated protein kinase, AMPK (Homo sapiens) (UniProt P54646+O43741+P54619+Q9UGJ0+Q9Y478+Q13131+Q9UGI9). Briefly: AMP-dependent Kinase enzyme assay. An in vitro enzyme assay that detects ADP turnover that is directly proportional to AMPK activity. This uses naive AMPK that is activated during the assay with MK-8722. The assay is classed as functional. The following applies: 30 µM.

For assay [4], the target named is Sialic acid-binding Ig-like lectin 9 (Homo sapiens) (UniProt Q9Y336). Briefly: Hs-Siglec9 ALPHAscreen SOP 20170721. The following applies: 10 µM.
Sequence of Sialic acid-binding Ig-like lectin 9 (Homo sapiens) (Q9Y336 whole entry): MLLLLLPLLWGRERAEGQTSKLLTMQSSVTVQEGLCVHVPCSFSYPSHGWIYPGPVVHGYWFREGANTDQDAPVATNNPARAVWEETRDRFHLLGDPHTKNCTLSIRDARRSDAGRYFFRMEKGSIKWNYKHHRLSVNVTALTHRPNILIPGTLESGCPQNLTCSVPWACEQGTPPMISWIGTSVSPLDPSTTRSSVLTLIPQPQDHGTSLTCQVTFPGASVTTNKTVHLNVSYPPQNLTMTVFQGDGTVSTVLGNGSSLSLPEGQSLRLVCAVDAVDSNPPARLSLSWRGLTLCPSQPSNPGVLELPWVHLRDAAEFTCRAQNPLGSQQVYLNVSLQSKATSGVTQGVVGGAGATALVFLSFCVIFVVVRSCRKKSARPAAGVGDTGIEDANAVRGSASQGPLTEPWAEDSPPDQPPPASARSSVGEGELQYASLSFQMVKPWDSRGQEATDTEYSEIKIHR
The subject of the next assay is Trypanosoma cruzi. Briefly: Trypanosoma cruzi phosphomannomutase and mannose-1-phosphate guanylyltransferase assay. Format: functional. The note with it: 10 µM.
The target of assay [5] is T2, Arginase-2, mitochondrial (Homo sapiens) (UniProt P78540).
T2 sequence (whole entry): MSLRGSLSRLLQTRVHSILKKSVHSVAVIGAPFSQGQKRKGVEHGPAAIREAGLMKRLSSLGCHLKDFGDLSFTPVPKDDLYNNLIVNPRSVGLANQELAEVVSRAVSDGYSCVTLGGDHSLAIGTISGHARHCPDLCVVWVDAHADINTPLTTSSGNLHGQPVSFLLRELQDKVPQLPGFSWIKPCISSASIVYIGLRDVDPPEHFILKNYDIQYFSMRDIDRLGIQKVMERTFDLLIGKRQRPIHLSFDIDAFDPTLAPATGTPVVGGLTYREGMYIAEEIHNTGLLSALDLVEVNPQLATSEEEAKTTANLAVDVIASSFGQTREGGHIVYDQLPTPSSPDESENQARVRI
As to the kind of experiment: in vitro enzyme assay to detect the production of urea directly proportional to the activity of Arginase II. Also: in the data most compounds retested in dose-response had high values. The note with it: 33.3 µM. Format: functional.

The target of assay [6] is T3, Proteasome subunit beta (Trypanosoma cruzi) (UniProt O96673).
T3 sequence (whole entry): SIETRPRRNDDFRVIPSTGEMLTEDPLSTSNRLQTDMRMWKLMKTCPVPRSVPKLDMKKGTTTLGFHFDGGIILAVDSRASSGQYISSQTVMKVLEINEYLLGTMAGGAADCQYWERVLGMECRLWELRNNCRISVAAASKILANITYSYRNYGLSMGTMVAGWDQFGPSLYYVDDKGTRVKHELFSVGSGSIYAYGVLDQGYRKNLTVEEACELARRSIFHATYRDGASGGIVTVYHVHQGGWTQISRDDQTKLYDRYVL
Briefly: Trypanosoma cruzi proteasome chymotrypsin-like activity (TcProtChymo) assay. Also: in the data most compounds retested in dose-response had high values. The assay is classed as functional. The following applies: 9.37 µM.

The next assay is filed under the species Homo sapiens. Briefly: To identify inhibition of the IFN signalling (Jak-Stat) pathway via expression of an eGFP reporter gene under the control of an IFN-stimulated response element (ISRE) containing MxA promoter. The assay is classed as functional. The following applies: 30 µM.
The target of assay [7] is T4, Tyrosyl-tRNA synthetase, putative (Trypanosoma cruzi (strain CL Brener)) (UniProt Q4DSP6).
T4 sequence (whole entry): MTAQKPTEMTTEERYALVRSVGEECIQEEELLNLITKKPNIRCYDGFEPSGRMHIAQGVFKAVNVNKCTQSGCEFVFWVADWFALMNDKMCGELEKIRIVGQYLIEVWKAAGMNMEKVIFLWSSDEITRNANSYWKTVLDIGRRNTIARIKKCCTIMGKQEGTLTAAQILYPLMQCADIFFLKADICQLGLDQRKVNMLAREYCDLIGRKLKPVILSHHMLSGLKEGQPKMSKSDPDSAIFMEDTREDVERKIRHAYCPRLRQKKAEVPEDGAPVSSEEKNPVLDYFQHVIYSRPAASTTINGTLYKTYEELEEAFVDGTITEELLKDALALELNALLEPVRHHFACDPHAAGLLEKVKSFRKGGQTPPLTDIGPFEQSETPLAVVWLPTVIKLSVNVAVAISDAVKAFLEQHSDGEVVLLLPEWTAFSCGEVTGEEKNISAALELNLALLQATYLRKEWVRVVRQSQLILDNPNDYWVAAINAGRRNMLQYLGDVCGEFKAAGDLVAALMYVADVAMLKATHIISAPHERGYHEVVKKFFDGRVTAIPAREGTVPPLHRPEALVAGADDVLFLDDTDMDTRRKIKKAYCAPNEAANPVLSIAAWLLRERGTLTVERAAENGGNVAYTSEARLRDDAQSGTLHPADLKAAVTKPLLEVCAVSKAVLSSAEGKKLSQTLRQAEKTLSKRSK
As to the kind of experiment: Trypanosoma cruzi tyrosyl tRNA synthetase (TcYRS) _High Tyrosine SOP. Also: in the data most compounds retested in dose-response had high values. The assay is classed as functional. The following applies: 30 µM.

For assay [8], the target named is T4, Tyrosyl-tRNA synthetase, putative (Trypanosoma cruzi (strain CL Brener)). As to the kind of experiment: Trypanosoma cruzi tyrosyl tRNA synthetase (TcYRS) SOP. The assay is classed as functional. The following applies: 30 µM.
The target of assay [9] is Chromo domain-containing protein 1 (Saccharomyces cerevisiae (strain ATCC 204508 / S288c) (Baker's yeast)) (UniProt P32657). Briefly: ScCHD-1 Enzyme Inhibition Assay. Also: in the data most compounds retested in dose-response had high values. Format: functional. The following applies: 30 µM.
Sequence of Chromo domain-containing protein 1 (Saccharomyces cerevisiae (strain ATCC 204508 / S288c) (Baker's yeast)) (P32657 whole entry, the tested form may be a part): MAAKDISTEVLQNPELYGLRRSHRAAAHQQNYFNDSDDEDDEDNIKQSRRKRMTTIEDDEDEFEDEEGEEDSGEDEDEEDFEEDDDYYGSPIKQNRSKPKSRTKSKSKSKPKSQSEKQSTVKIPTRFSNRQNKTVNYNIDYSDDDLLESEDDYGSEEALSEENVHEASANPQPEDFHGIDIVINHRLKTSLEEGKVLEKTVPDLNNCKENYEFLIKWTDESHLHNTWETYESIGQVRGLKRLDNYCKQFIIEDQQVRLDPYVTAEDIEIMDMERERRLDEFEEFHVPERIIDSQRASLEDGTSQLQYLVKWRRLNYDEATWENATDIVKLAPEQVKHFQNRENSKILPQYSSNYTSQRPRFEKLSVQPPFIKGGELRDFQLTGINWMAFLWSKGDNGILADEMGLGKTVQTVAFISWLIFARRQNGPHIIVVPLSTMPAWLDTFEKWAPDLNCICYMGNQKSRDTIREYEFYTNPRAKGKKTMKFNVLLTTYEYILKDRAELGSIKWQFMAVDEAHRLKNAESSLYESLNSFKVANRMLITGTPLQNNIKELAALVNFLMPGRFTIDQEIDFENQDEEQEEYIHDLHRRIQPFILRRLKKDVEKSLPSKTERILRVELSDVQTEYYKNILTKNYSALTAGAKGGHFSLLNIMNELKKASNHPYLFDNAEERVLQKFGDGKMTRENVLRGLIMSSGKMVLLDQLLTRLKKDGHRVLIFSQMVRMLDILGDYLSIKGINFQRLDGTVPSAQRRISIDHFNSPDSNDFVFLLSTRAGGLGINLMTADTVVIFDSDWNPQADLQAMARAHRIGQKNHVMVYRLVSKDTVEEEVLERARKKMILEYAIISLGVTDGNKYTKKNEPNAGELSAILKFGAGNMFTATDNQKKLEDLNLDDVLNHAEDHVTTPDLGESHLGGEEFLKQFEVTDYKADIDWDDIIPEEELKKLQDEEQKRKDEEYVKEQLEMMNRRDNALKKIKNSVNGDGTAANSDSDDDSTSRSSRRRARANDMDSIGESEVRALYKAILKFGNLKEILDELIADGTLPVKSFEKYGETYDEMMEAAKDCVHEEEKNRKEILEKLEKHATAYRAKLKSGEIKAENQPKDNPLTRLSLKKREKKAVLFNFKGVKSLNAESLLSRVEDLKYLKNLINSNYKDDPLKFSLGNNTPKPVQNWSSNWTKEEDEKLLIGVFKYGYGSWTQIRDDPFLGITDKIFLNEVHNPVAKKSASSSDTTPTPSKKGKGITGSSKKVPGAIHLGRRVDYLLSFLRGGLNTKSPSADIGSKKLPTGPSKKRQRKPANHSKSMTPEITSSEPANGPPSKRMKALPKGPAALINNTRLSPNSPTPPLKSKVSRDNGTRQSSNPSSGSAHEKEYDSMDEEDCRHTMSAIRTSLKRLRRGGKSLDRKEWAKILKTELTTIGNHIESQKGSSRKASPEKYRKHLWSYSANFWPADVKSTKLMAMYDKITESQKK

The structures appear in SMILES notation. For some of these results: Entries with a potency or affinity are not part of this list.

Sequence of Protein translocase subunit SecA (Escherichia coli (strain K12)) (P10408 whole entry): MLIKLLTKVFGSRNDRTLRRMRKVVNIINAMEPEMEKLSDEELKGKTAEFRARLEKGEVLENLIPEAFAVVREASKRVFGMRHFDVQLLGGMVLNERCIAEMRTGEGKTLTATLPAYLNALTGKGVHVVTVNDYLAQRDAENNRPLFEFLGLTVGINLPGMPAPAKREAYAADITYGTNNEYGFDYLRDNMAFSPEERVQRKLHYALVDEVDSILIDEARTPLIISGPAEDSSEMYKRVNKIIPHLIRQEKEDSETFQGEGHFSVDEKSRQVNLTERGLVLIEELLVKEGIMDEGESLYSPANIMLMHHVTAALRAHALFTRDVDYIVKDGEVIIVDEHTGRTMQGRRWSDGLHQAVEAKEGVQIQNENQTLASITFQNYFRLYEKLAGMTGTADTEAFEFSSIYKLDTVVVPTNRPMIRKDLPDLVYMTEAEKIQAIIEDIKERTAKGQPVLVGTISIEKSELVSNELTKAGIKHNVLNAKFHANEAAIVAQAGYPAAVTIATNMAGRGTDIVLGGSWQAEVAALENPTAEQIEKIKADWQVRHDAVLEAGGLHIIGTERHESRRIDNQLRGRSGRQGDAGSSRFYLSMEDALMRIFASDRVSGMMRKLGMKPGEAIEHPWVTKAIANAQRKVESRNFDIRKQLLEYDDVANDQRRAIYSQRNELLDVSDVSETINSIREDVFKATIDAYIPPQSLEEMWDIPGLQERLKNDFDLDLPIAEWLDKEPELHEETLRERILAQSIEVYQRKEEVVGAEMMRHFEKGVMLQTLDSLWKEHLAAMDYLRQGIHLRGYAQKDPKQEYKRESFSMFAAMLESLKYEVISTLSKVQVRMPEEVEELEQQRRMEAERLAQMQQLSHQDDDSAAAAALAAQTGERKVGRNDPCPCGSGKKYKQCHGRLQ

For `N#Cc1cccc(S(=O)(=O)N2CCCCC2CCN2CCCC2=O)c1` (stereo not drawn), the Percent Effect was -5.51% in [1]; -52% in assay [2]; -6.45% in [3]; 9.03% in [4]; 4.76% in the assay with Trypanosoma cruzi; 2% in [5]. Besides, the Percent Effect in [6] was 8.99%; in the assay listed under Homo sapiens, -12.8%; in assay [7] it was 4.17%; in assay [8] it was 11.1%; in assay [9] it was -4.06%.
Turning to `CC(NC(=O)Cn1cccn1)c1ccc2c(c1)OCCCO2` (stereo not drawn), the Percent Effect was -2.38% in assay [1]; 28.6% in assay [2]; 20.8% in [3]; 1.54% in [4]; 6.55% in the assay on Trypanosoma cruzi; 3.92% in [5]. Also, the Percent Effect is 10.1% in [6]; 32.9% in the assay listed under Homo sapiens; 8.74% in assay [7]; 14.6% in assay [8]; -16.5% in assay [9].
Regarding `Cc1csc(CNC(=O)NC2CCN(c3ncccn3)CC2)n1`, the Percent Effect is -4.13% in assay [1]; 11% in assay [2]; -4.87% in [3]; 16.2% in assay [4]; 4.37% in the assay on Trypanosoma cruzi; -3.19% in assay [5]. In addition, the Percent Effect in assay [6] is 12.6%; in the assay listed under Homo sapiens it was 5.21%; in assay [7], 10.4%; in assay [8], 25.9%; in assay [9], -3.12%.
For `Cc1ccc(NC2CCN(C(=O)Cc3cccc(F)c3)CC2)nn1`, the Percent Effect in assay [1] was -1.31%; in [2], 21.6%; in assay [3], -15.1%; in assay [4], 7.97%; with Trypanosoma cruzi, 7.83%; in assay [5], -12%. The Percent Effect is 6.67% in [6]; 6.31% in the assay filed under Homo sapiens; 9.36% in assay [7]; 28.4% in assay [8]; -10.9% in [9].
Consider `Cc1ccc(OCC(=O)NCc2ccccc2F)nc1`, for which the Percent Effect is -2.7% in [1]; 19.2% in [2]; -0.689% in [3]; 12.5% in assay [4]; 4.56% with Trypanosoma cruzi; -2.4% in assay [5]. Also, the Percent Effect is 8.13% in assay [6]; 13.8% in the assay filed under Homo sapiens; 7.29% in assay [7]; 13.6% in [8]; -4.08% in [9].
As to `Cc1cc(CN2CCC(CNC(=O)c3nccc4ccccc34)C2)[nH]n1` (stereo not drawn), the Percent Effect in [1] was 1.25%; in assay [2] it was 10.8%; in [3], -15.5%; in assay [4], 7.44%; in the assay on Trypanosoma cruzi, 4.2%; in [5], 15.6%. For the same compound, the Percent Effect in [6] is 12.3%; in the assay listed under Homo sapiens, 26.4%; in assay [7], 11.8%; in assay [8], 25.9%; in [9], -2.74%.
With `NCCn1nc(C2CCN(C(=O)CC3CCCCC3)C2)c2nccnc21` (stereo not drawn), the Percent Effect was -2.44% in assay [1]; -10.7% in assay [2]; 3.88% in [3]; 8.44% in assay [4]; 1.57% in the assay on Trypanosoma cruzi; -3.5% in [5]. In addition, the Percent Effect in assay [6] is -10.5%; in the assay filed under Homo sapiens, 11.9%; in [7], -8.51%; in assay [8] it was 8.97%; in assay [9] it was -1.74%.
`CN(C)C(=O)c1ccc2c(c1)N(C)C(CC(=O)NCCC(C)(C)C)CO2` (stereo not drawn): the Percent Effect in assay [1] is -3.89%; in assay [2] it was 9.72%; in [3], 3.96%; in assay [4] it was 13.4%; in the assay on Trypanosoma cruzi, 5.73%; in [5], 22.1%. The Percent Effect was 14.4% in assay [6]; 2.35% in the assay filed under Homo sapiens; 3.16% in [7]; 10.3% in [8]; -5.3% in assay [9].
